Assay results taken from publication PMC4336329 (PLoS ONE, 2015).
Hit rate of the full screen: of about 310,000 compounds, about 14,000 (4.5%) showed an effect of 50% or more. Effects have a minus sign here. Only a selection was taken, and strong results are over-represented in it overall.

biological target: human ether-à-go-go-related gene (hERG) potassium channel (human, UniProt Q12809); test: primary screen, population patch clamp on CHO cells stably expressing hERG; higher = less effect of the substance
Sequence (Q12809 whole entry, looked up): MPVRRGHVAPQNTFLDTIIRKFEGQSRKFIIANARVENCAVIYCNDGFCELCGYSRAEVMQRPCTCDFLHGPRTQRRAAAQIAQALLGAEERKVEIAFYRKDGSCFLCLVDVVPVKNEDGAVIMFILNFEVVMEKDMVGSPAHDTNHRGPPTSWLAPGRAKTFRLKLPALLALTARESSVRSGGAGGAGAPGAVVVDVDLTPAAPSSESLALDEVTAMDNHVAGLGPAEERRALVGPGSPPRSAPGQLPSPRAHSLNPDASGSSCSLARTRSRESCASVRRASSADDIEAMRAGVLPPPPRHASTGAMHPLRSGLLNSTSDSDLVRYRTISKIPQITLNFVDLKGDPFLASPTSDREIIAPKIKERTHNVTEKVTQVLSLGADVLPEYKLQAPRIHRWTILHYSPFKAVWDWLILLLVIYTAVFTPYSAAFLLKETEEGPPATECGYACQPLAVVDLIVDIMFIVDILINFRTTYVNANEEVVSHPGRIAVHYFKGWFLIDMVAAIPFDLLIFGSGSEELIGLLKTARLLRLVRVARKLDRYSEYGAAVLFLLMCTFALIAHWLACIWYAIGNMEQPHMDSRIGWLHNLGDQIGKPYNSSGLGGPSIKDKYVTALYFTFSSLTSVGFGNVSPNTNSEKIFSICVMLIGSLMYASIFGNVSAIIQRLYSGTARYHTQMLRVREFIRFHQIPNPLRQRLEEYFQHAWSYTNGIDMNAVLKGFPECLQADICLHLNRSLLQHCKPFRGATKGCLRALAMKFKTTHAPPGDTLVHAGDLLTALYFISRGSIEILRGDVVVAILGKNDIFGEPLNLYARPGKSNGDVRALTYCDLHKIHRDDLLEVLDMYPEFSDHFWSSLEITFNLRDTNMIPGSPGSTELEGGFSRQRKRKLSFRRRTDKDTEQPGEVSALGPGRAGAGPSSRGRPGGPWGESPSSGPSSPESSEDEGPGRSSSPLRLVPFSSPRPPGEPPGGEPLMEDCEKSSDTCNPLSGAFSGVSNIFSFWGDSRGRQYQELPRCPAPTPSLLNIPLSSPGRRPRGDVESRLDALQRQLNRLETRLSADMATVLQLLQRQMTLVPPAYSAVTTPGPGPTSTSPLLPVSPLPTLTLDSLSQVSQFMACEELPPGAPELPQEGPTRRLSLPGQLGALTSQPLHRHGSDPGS
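Further: peak tail current of the secondary pulse compared with the same well before compound.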

SMILES	hERG current change (%, negative = inhibition) at 10uM [%]
CCOC(=O)c1cnc2c(C)cccc2c1NCCCN1CCOCC1	-72.8
CCN(CC)CCNC(=O)CCc1c(C)nc2c(c(C)nn2-c2ccc(C)c(C)c2)c1C	-62.3
COc1cccc(C(=O)C2CN(c3ccccc3)CC2c2ccc(Cl)cc2)c1 (stereo not drawn)	5.04
O=C(O)COc1ccccc1/C=N/NC(=O)CN1CCN(S(=O)(=O)c2ccc(Br)cc2)CC1	4.89
Cc1ccc(-n2c(SCC(=O)NCCC3=CCCCC3)nc3n[nH]c(C)c3c2=N)cc1Cl	-9.38
CCc1ccc2[nH]c(=O)c(CN(CCCO)C(=O)NCc3ccccc3)cc2c1	-13
COc1ccc(C(CCNC(C)c2ccccc2)C(C)C)cc1 (stereo not drawn)	-4.48
Cc1onc(-c2ccccc2)c1C(=O)NCc1ccccc1F	7.62
COc1ccccc1C(CC(=O)Nc1ccc(C)c(C)c1)c1ccc(OC(C)C)cc1 (stereo not drawn)	10.2
COc1ccccc1N(CC(=O)NCCSc1ccc(Cl)cc1)S(C)(=O)=O	-6.87
OCC1(Cc2ccccc2)CCN(Cc2ccc(C(F)(F)F)cc2)CC1	-72.9
O=C(NCC(=O)N(CCN1CCOCC1)C(C(=O)NC1CCCC1)c1cccnc1)c1cccs1 (stereo not drawn)	13.1
Cc1ccc(N2CC(C(=O)NCc3n[nH]c(=O)c4ccccc34)CC2=O)cc1C (stereo not drawn)	-13.5
Cc1ccc(-n2nc(C(=O)NN)c(C)c(C#N)c2=O)cc1Cl	14.5
COC(=O)c1ccc(C)c(NC(=O)C2CC(=O)N(C3CCCC(C)C3C)C2)c1 (stereo not drawn)	-11.5
CCCCOC(=O)c1ccc(NC(=S)N2CCN(c3ncc4c(=O)c(C(=O)O)cn(CC)c4n3)CC2)cc1	11.2
CCOC(=O)c1c(NC(=O)CN2C(=O)NC3(CCCCCC3)C2=O)sc(C)c1-c1ccc(C)cc1	4.24
Nc1ccccc1NC1=CC(=O)CC(c2ccco2)C1 (stereo not drawn)	10.4
C/C(=N/NC(=O)c1cc(C(C)C)[nH]n1)c1cccs1	7.16
COc1ccccc1CN1CCN(Cc2ccc(Cl)cc2)CC1.O=C(O)C(=O)O	-62.5
O=C(N/N=C/c1ccccc1[N+](=O)[O-])c1cccs1	5.65
NC(=O)CCn1c(C(=O)c2cc(Cl)c(N)c(Cl)c2)c2ccccc2[n+]1[O-]	17.9
CCn1c2c(c3cc(C(=O)O)ccc31)CCCC2=O	18.5
O=C(COC(=O)c1cc(-c2ccncc2)nc2ccccc12)Nc1ccc2c(c1)OCO2	2.21

SMILES	hERG current change (%, negative = inhibition) at 10uM [%]
CC(=O)c1cccc(CN2CCC(CO)(Cc3ccccc3)CC2)c1	-22.9
CC12CCC(C(=O)N(c3cccc(Cl)c3)C1=O)C2(C)C (stereo not drawn)	-4.23
CCOc1cccc(CN2CCC(Oc3ccc(C(=O)N4CCCC4)cc3)CC2)c1	-27.4
CC(C)n1cc(CN2CCC(Oc3ccc(C(=O)N4CCCCC4)cc3)CC2)cn1	-31.6
S=C(NC1CCCCC1)NC1CC2CCC(C1)N2Cc1ccccc1 (stereo not drawn)	-33.4
O=C(c1ccco1)N1CCN(C(c2ccc(F)cc2)c2nnnn2CC2CCCO2)CC1 (stereo not drawn)	-13.7
CCOC(=O)C(C)Sc1nnc(Cc2cc(=O)[nH]c(=O)[nH]2)n1-c1cccc(OC)c1 (stereo not drawn)	0.328
CN(CC(=O)Nc1ccc(C(N)=O)cc1)CC(=O)Nc1ccccc1Br	11
CS(=O)(=O)c1ccc(-n2c(=O)n(Cc3ccccc3)c(=O)c3[nH]cnc32)cc1	-45.7
CN1CCN(C(=O)/C(=C\c2cccs2)NC(=O)c2ccccc2)CC1	-75.3
CC1(c2ccc(OC(F)F)cc2)NC(=O)N(CC(=O)Nc2cccc(F)c2)C1=O (stereo not drawn)	2.79
CCOC(=O)c1cc(C)[nH]c(=S)c1C#N	-23.4
COc1cccc(C(=O)NCCCn2ccnc2)c1	7.29
Cc1ccc(OCC(=O)N/N=C\c2cccn2C)c([N+](=O)[O-])c1	-8.65
COc1ccccc1C(=O)NC(C)c1ccccc1 (stereo not drawn)	18.6
Cn1c(=O)c2c(=O)cc(NNC(=O)C(C)(C)C)[nH]c2n(C)c1=O	0.349
O=C(Nc1cccnc1)c1ccc(C(=O)Nc2cccnc2)cc1	29.7
O=c1[nH]n2c(C(F)(F)F)cc(C3CC3)nc2c1N=Nc1ccccc1	12.2
Cc1ccc(NC(=O)CSc2nnc(-c3ccccn3)n2C)cc1	-28.1
COc1cccc(-n2c(-c3ccco3)nc3nc4ccccc4nc32)c1	18.4
Fc1cccc(Cl)c1CSc1ccc(-c2cccnc2)nn1	-68.9
CCCNC(=O)C1CCN(c2cc(-c3ccccc3)nc3ncnn23)CC1	-75.8
Cc1nc2ncnn2c(Nc2ccc3c(c2)OCCO3)c1C	0.223
O=C(N/N=C/c1ccc(Br)s1)Nc1ccccc1	4.13
